Values without a mark were called inactive. Records with an inconclusive call do not appear. Calls of active or inactive are those of the source. Unless noted, calls follow the shape of the dose curve; as a rule, active = well fitted curve in the direction sought with a large enough effect in the repeat runs; inconclusive = weak or mixed curves; inactive = no such curve, though single readings can be large; an effect the other way counts as inactive or inconclusive.

A short description of assay [1]: qHTS assay for small molecule agonists of the p53 signaling pathway (AID 651631; calls by dose curve; also: nearly all actives have a fitted effect of over 15% in size; also: potency is read from the fitted curve at half-maximal effect). The procedure, abridged: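 p53RE-bla HCT-116 cells; compounds 16 h, 37 °C; LiveBLAzer B/G FRET substrate 2 h RT; fluorescence intensity read-out, qHTS format.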
On the technique in general: Quantitative high-throughput screening tests each substance at several concentrations.

A short description of assay [2]: qHTS assay for small molecules that induce genotoxicity in human embryonic kidney cells expressing luciferase-tagged ATAD5 (AID 651632). Also: % is scaled to controls: 0 for no effect and ±100 for the full control effect; nearly all actives have a fitted effect of over 15% in size. Summed up:
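Reporter cells (HEK293T) express luciferase-tagged ATAD5, a protein that accumulates after DNA damage. Treat 16 hr at 37C/5% CO2, add Amplite, wait 30 min at RT, and read luminescence.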

Assay [3] can be described thus: qHTS assay for small molecules that induce genotoxicity in human embryonic kidney cells expressing luciferase-tagged ATAD5 - cell viability (AID 651634; calls by dose curve; also: potency is read from the fitted curve at half-maximal effect; nearly all actives have a fitted effect of over 25% in size). The procedure, abridged:
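Seeding of 2,000 HEK293T ATAD5-luciferase cells per well preceded pin-tool compound transfer. Plates sat 15.5 hr at 37C under 5% CO2, then fluorescence was read after 30 min with CellTiter-Fluor.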

The nature of assay [4]: qHTS assay for small molecule disruptors of the mitochondrial membrane potential - cell viability (AID 720634; calls by dose curve; also: nearly all actives have a fitted effect of over 20% in size; also: potency is read from the fitted curve at half-maximal effect). Summed up:
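Measuring cytotoxicity alongside mitochondrial potential, the screen quantified ATP by luminescence in HepG2 cells after 1 hr compound incubation and a 30 min room-temperature CellTiter-Glo step.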

The nature of assay [5]: qHTS assay for small molecule disruptors of the mitochondrial membrane potential (AID 720635). Also: potency is read from the fitted curve at half-maximal effect. The procedure, abridged:
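HepG2 cells exposed to compound 1 hr at 37C, then Mito-MPS dye 30 min. Ratio read of aggregate (540/590 nm) versus monomer (490/535 nm) fluorescence.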

Assay [6] in a line: qHTS assay to test for compound auto fluorescence at 590 nm (red) in HepG2 cells (AID 720674). Also: % is scaled to controls: 0 for no effect and ±100 for the full control effect. The procedure, abridged: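 Fluorescence at 590 nm emission following 540 nm excitation was recorded from HepG2 wells one hour after compound transfer, with DMSO-only wells as vehicle and Rose Bengal sodium equivalency as the scale.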
Assay [7] in a line: qHTS assay to test for compound auto fluorescence at 460 nm (blue) in HEK293 cells (AID 720678). Also: % is scaled to controls: 0 for no effect and ±100 for the full control effect. Summed up:
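Cells were seeded and left to adhere for 4-5 hr at 37C. Compounds were then pin-transferred. After an overnight incubation at 37C under 5% CO2, intrinsic fluorescence at 405/460 nm was measured and referenced to triamterene.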

A short description of assay [8]: qHTS assay to test for compound auto fluorescence at 590 nm (red) in HEK293 cells (AID 720679). Also: % is scaled to controls: 0 for no effect and ±100 for the full control effect. Summed up: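 Each well held 2,000 HEK293 cells in medium containing 10% dialyzed FBS. Following 4-5 hr attachment at 37C, 23 nL test compound or DMSO was added; plates sat overnight, and red fluorescence (540/590nm) was recorded.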
A short description of assay [9]: qHTS assay to test for compound auto fluorescence at 535 nm (green) in HEK293 cells (AID 720680). Also: % is scaled to controls: 0 for no effect and ±100 for the full control effect.
Assay [10] in a line: qHTS assay to test for compound auto fluorescence at 460 nm (blue) in HEK293 cell free culture (AID 720681). Also: % is scaled to controls: 0 for no effect and ±100 for the full control effect. Summed up:
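Compounds were added to cell-free DMEM with 10% FBS and fluorescence read directly. The blue channel used 405 nm excitation and 460 nm emission, with triamterene as the reference fluorophore.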

A short description of assay [11]: qHTS assay to test for compound auto fluorescence at 590 nm (red) in HepG2 cell free culture (AID 720684). Also: % is scaled to controls: 0 for no effect and ±100 for the full control effect. The procedure, abridged:
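Compounds are added to culture medium (MEM, 10% FBS) lacking cells, then fluorescence is read at excitation 540 nm, emission 590 nm, with Rose Bengal sodium as the equivalency standard.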

The nature of assay [12]: qHTS assay to test for compound auto fluorescence at 460 nm (blue) in HepG2 cell free culture (AID 720685). Also: % is scaled to controls: 0 for no effect and ±100 for the full control effect. The procedure, abridged: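 Compound (23 nL) or DMSO pinned into cell-free MEM with 10% FBS; blue fluorescence read at 405/460 nm excitation/emission, expressed as auto-fluorescence equivalency to triamterene.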
Assay [13] can be described thus: qHTS assay to test for compound auto fluorescence at 535 nm (green) in HepG2 cell free culture (AID 720686). Also: % is scaled to controls: 0 for no effect and ±100 for the full control effect.
A short description of assay [14]: qHTS assay to test for compound auto fluorescence at 460 nm (blue) in HepG2 cells (AID 720687). Also: % is scaled to controls: 0 for no effect and ±100 for the full control effect. Summed up: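 HepG2 cells in MEM with 10% FBS, attached overnight at 37 C, were exposed to compound or DMSO for 1 hr at 37 C, 5% CO2. Blue fluorescence was read at 405/460 nm, with triamterene as reference fluorophore.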
The nature of assay [15]: qHTS assay for small molecule agonists of the p53 signaling pathway - cell viability (AID 651633; calls by dose curve;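 also: p53RE-bla HCT reporter cells with a stable beta-lactamase p53 reporter; series mostly up to about 83 µM; % is scaled to controls: 0 for no effect and ±100 for the full control effect; nearly all actives have a fitted effect of over 30% in size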). Summed up:
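p53RE-bla cells were treated with compound for 16 hours at 37 C. Cytotoxicity was then measured as CellTiter-Glo luminescence after 30 min at room temperature.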

Assay [16] in a line: qHTS assay to test for compound auto fluorescence at 535 nm (green) in HepG2 cells (AID 720675). Also: % is scaled to controls: 0 for no effect and ±100 for the full control effect.
Assay [17] is described as follows: qHTS assay to test for compound auto fluorescence at 535 nm (green) in HEK293 cell free culture (AID 720682). Also: % is scaled to controls: 0 for no effect and ±100 for the full control effect. Summed up:
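Cell-free medium (DMEM, 10% FBS) receives compound or DMSO by pintool. Plate read directly at Ex 485/Em 535 nm. Signal converted to fluorescein equivalency.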

Assay [18] is described as follows: qHTS assay to test for compound auto fluorescence at 590 nm (red) in HEK293 cell free culture (AID 720683). Also: % is scaled to controls: 0 for no effect and ±100 for the full control effect. The procedure, abridged: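 Cell-free wells of DMEM with 10% FBS received compound, and intrinsic fluorescence was read at excitation/emission 540/590 nm. Values expressed as equivalence to Rose Bengal sodium.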
Assay [19] has as its target Glucocorticoid receptor (Homo sapiens) (UniProt P04150). As to the kind of experiment: qHTS assay to identify small molecule agonists of the glucocorticoid receptor (GR) signaling pathway (AID 720691; active = well fitted activation curve with a large enough effect in the signal ratio in the repeat runs, not every such curve was filed as active; the % refers to the signal ratio; also: % is scaled to controls: 0 for no effect and ±100 for the full control effect). The procedure, abridged: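 Reporter read-out: fluorescence intensity following 2 h room-temperature LiveBLAzer B/G FRET substrate loading. Prior step: GR-bla HeLa cells held 4 h, then treated 18 h at 37 C.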

Sequence of Glucocorticoid receptor (Homo sapiens) (P04150 whole entry, looked up): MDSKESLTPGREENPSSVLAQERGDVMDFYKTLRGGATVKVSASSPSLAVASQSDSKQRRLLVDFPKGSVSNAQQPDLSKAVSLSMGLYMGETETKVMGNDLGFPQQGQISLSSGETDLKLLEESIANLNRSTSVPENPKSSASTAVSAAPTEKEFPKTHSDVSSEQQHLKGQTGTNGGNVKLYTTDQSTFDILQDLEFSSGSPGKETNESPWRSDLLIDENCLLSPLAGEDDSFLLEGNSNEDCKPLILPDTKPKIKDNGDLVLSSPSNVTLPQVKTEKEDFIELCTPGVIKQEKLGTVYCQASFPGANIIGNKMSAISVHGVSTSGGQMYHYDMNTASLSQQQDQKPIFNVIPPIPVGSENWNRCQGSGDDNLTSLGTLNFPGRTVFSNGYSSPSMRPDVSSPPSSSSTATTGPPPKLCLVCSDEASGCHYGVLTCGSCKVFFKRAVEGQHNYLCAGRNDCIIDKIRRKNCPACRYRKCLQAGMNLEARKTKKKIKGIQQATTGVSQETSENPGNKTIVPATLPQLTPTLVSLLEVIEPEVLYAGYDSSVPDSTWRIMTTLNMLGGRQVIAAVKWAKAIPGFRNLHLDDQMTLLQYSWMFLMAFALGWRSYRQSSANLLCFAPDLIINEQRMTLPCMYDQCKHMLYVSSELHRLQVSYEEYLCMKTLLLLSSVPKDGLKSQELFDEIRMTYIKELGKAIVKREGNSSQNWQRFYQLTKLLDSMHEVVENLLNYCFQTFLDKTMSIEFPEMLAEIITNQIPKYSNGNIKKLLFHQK

Regarding `CN1C(=O)N(c2ccccc2Br)Cc2cnc(Nc3ccc4c(c3)OCC(CO)O4)nc21` (stereo unspecified), the Potency is 19.3 µM (active) in assay [1], 54.5 µM (active) in assay [3], 48.6 µM (active) in [4] and 24.3 µM (active) in assay [5]. Moreover, the Potency entry in assay [2], in assay [7], in [10], in assay [12] and in assay [14] was “inactive” each time. The outcome in assay [6], in [8], in assay [9], in [11] and in assay [13] was inactive.

Regarding `CCCCOc1ccc(OCCCN2CCOCC2)cc1`, the Potency result in assay [1], in assay [2], in [15] and in assay [4] was “inactive” in each case. Besides, the values for the fluorescence, % of fluorescein control in assay [16] and in [13] were -0.0009% [at 18.6 µM] and -0.0254% [at 18.6 µM], respectively. Besides, in [7], the fluorescence, % of triamterene is -0.0611% [at 18.6 µM]. In addition, the fluorescence, % of fluorescent control in assay [8] is -0.188% [at 18.6 µM]; in assay [10] it was -0.123% [at 18.6 µM]; in assay [18] it was -0.046% [at 18.6 µM]; in assay [12] it was -0.102% [at 18.6 µM]; in assay [14] it was -0.0756% [at 18.6 µM]. The fluorescence, % of fluorescein in assay [9] was 0.0257% [at 18.6 µM]. In addition, in assay [17], the activity change was 0.0858% [at 18.6 µM]. Besides, the fluorescence, % of Rose Bengal in [11] is 0.461% [at 18.6 µM].

For `Nc1ncnc2c1ncn2[C@H]1CC[C@@H](CO)O1`, the Potency entry in [1], in [2], in assay [15], in [4], in assay [5] and in assay [7] was “inactive” in each case. In addition, the Potency entry in [10], in [12] and in [14] was “inactive” throughout. Also, the call in assay [6], in assay [16], in assay [8], in assay [9], in [17] and in assay [18] was inactive. For the same molecule, the result in [11] and in [13] was inactive.

`C=C1C[C@@]23CC[C@H]4[C@@](C)(CCC[C@@]4(C)C(=O)O[C@@H]4O[C@H](CO)[C@@H](O)[C@H](O)[C@H]4O)[C@@H]2CC[C@]1(O[C@@H]1O[C@H](CO)[C@@H](O)[C@H](O[C@@H]2O[C@H](CO)[C@@H](O)[C@H](O)[C@H]2O)[C@H]1O[C@@H]1O[C@H](CO)[C@@H](O)[C@H](O)[C@H]1O)C3`: the Potency entry in assay [1], in assay [2], in assay [15], in assay [4], in [5] and in [7] was “inactive” each time. For the same molecule, the Potency entry in assay [10], in assay [12], in [14] and in assay [19] was “inactive” throughout. Moreover, the result in [6], in assay [16], in assay [9], in assay [17], in assay [18] and in assay [11] was inactive.

On to `Cc1cc(C)cc(N)c1`, for which the Potency result in [1], in [2], in assay [15], in assay [4], in assay [5] and in [7] was “inactive” each time. The Potency result in assay [10], in assay [12], in [14] and in assay [19] was “inactive” in each case. Further, the call in [16], in [8], in [9], in [17], in assay [18] and in assay [11] was inactive. Besides, in [13], the molecule was called inactive.

`O=[N+]([O-])c1ccc(Nc2ccc(Nc3ccccc3)c(S(=O)(=O)O)c2)c([N+](=O)[O-])c1`: the Potency entry in assay [1], in assay [2], in assay [15], in assay [4], in assay [7] and in assay [10] was “inactive” throughout. Besides, the Potency entry in [12], in [14] and in [19] was “inactive” each time. Besides, the molecule was called inactive in assay [6], in assay [16], in [8], in [9], in [17] and in assay [18]. The call in assay [11] and in assay [13] was inactive.

As for `C=C(C)C(=O)OCCCCCCCCCCCCC`, the Potency result in [1], in [2], in assay [15], in assay [4], in [5] and in assay [7] was “inactive” throughout. Also, the Potency result in [10], in assay [12] and in assay [14] was “inactive” in each case. Also, the result in [6], in [16], in assay [9], in assay [18], in assay [11] and in assay [13] was inactive.

Values taken from PubChem BioAssay (Tox21).
